IMPase cell inh: qHTS Assay for Identifying the Cell-Membrane Permeable IMPase Inhibitors; CHO-M1 cells, IP1 accumulation, HTRF TR-FRET ratio; inhibition (IP1 accumulation), % at 46.1 µM; Inositol monophosphatase 1 (Rattus norvegicus), P97697; 120,000 tested, under 10 active; active = well fitted curve in the direction sought with a large enough effect in the signal ratio, not every such curve was filed as active; inconclusive = small, poorly fitted or top-dose-only effect, or a change in a side signal; inactive = no such curve, though single readings can be large or run the other way; the % refers to the signal ratio;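 note: cells stimulated with carbachol in lithium chloride buffer; plate controls were DMSO basal wells for no effect and reference inhibitor wells for full effect; higher means more IMPase inhibition seen as more IP1 and lower FRET ratio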
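Measured: the HTRF emission ratio (665/620 nm) plus the 620 nm donor channel, each fitted to the Hill equation to give AC50. Cells were CHO-M1 given compounds up to 46 uM and a 30 min carbachol stimulation at 37C.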
PNC inhibitor: High Content Assay for Compounds that inhibit the Assembly of the Perinucleolar Compartment; PC3M PTB-GFP, PNC prevalence imaging, 16 h; hits give low values; activity change (PNC), negative = inhibition, % at 10 µM; actives 3.1% (n = 140,000); AID 2417, 2010;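 active = readout at or below -70, meaning at least 70% loss of cells showing the perinucleolar compartment, a nuclear body marking cancer cells; inconclusive = readout between -30 and a set limit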;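 note: plate controls were DMSO wells for no effect and camptothecin positive control wells for full effect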
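Read-out is percentage of cells bearing a perinucleolar compartment, from automated 20x imaging of fixed, Hoechst-stained PC3M PTB-GFP cells. Cells were seeded 4 h, then exposed 16 h to compound (23 nl of library stock) in duplicate plates.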
IMPase Li inh: qHTS Assay for Identifying the Cell-Membrane Permeable IMPase Inhibitors: Potentiation with Lithium; actives 0.35% (n = 210,000); CHO-M1 cells, IP1 TR-FRET (IP-One), carbachol + lithium; AID 1457, 2008; Potency, µM (series often up to 59.4 µM), without a hit: at the top dose activity, negative = IMPase inhibition, usual class: inhibitors;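 note: IP1 builds up when IMPase is blocked and the TR-FRET signal falls; potency is the fitted concentration of half-maximal effect; plate controls were basal vehicle for no effect and high inhibitor control for full effect; nearly all actives have a fitted effect of over 50% in size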
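CHO-M1, 2000 cells/well, 16–30 h culture; cpd + low Li+, 30 min 37C; lysis with d2-IP1/Eu-anti-IP1 Ab, 10 min RT; TR-FRET 665/620 ratio and 620 channel; AC50 via Hill.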
HPGD block: qHTS Assay for Inhibitors of HPGD (15-Hydroxyprostaglandin Dehydrogenase) | Potency, µM, without a hit: top-dose activity change, negative = inhibition, hits mostly inhibitors | actives 4.3% (n = 150,000) | purified HPGD, NADH fluorescence kinetic, PGE2 substrate | AID 894, 2007 | 15-hydroxyprostaglandin dehydrogenase [NAD(+)] (Homo sapiens), P15428; active = well fitted inhibition curve with a large enough effect, not every such curve was filed as active; inconclusive = small, poorly fitted or top-dose-only effect, or another doubt; inactive = no such curve, though single readings can be large or run the other way; note: potency is the fitted concentration of half-maximal effect
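20 nM HPGD preincubated 15 min at room temperature with compound in 50 mM Tris-HCl pH 8, 0.01% Tween 20. Started with 1 mM NAD+ and 30 uM prostaglandin E2; NADH fluorescence (360/450 nm) read 5 times over 30-s intervals, last minus first.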
12-hLO inh: qHTS Assay for Inhibitors of 12-hLO (12-human lipoxygenase); Potency, µM (series often up to 57.1 µM), without a hit: top-dose activity change, negative = inhibition, hits mostly inhibitors; actives 0.12% (n = 150,000); purified 12-hLO, xylenol orange hydroperoxide absorbance; Polyunsaturated fatty acid lipoxygenase ALOX12 (Homo sapiens), P18054; note: potency is the fitted concentration of half-maximal effect; nearly all actives have a fitted effect of over 55% in size
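Purified human 12hLO (150 nM), preincubated 15 min with compound, then 40 uM arachidonic acid for 30 min, room temperature, Hepes pH 7.0 with 0.01% Triton X-100. Hydroperoxide detected by ferrous iron/xylenol orange; 573/405 nm absorbance ratio gives reaction progress.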
ALDH1A1 inh: qHTS Assay for Inhibitors of Aldehyde Dehydrogenase 1 (ALDH1A1); Aldehyde dehydrogenase 1A1 (Homo sapiens), P00352; Purified ALDH1A1, NADH fluorescence, propionaldehyde substrate; Potency, µM (doses to about 75.3 µM), for the others: top-dose activity, negative = inhibition, hits mostly inhibitors; actives 7.3% (n = 220,000); AID 1030, 2008; active = well fitted inhibition curve with a large enough effect, not every such curve was filed as active; inconclusive = small, poorly fitted or top-dose-only effect, or another doubt; inactive = no such curve, though single readings can be large or run the other way;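 note: potency is the fitted concentration of half-maximal effect; plate controls were no enzyme wells and a reference inhibitor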
Target sequence (P00352 whole entry, looked up): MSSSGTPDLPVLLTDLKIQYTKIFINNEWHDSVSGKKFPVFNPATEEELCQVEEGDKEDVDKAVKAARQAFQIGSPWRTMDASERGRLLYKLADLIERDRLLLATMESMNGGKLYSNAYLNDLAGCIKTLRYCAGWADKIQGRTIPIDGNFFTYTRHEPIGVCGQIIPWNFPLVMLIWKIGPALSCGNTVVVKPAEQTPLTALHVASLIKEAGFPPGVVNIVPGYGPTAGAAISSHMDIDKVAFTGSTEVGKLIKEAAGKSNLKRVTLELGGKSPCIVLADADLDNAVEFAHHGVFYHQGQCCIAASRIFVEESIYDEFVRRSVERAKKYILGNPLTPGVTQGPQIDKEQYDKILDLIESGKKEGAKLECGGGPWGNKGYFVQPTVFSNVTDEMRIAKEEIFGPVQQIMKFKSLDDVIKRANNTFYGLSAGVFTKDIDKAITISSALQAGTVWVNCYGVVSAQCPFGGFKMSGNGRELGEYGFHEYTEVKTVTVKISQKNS
Active calls of the source: *; ? = inconclusive; . = no result given; [ ] = another dose, or the depositor's remark. Shown are actives, neighbours in structure and some others; about 11% of the full set was active somewhere. Unless noted, calls come from the whole dose curve; as a rule, active = well fitted curve in the direction sought with a large enough effect; inconclusive = small, poorly fitted or top-dose-only effect, or another doubt; inactive = no such curve, though single readings can be large; an effect the other way counts as inactive or inconclusive. Unless noted, % is set by controls: 0 for no effect and ±100 for the full control effect.

SMILES | IMPase cell inh | PNC inhibitor | IMPase Li inh | HPGD block | 12-hLO inh | ALDH1A1 inh
O=C(c1cccc(F)c1)N1CCC2(CCCN(Cc3ccccc3)C2)CC1 | . | . | 27.2% | -8.9% | 0.7% | 7.5%
CC(Oc1ccccc1)C(=O)Nc1cccc([N+](=O)[O-])c1 (centres undefined) | . | . | 6.7% | . | . | -0.2%
Cc1[nH]c2ccccc2c1C(=O)CSc1nc2ccccc2c(=O)n1-c1ccccc1F | . | . | -2.7% | . | . | 0.562µM*
COCCn1c(C)cc(C(=O)COc2cccnc2[N+](=O)[O-])c1C | . | . | 0.9% | . | . | 5.62µM*
O[C@H](C[C@@H]1CCCCN1)c1ccc2c(c1)oc1ccccc12 | . | . | -0.7% | -0.7% | -1.8%[11.4 µM] | 7.7%[13.5 µM]
O=C(N/N=C/c1c(O)n(Cc2ccccc2)c(=O)c2ccccc12)c1cccnc1 | . | . | 2.9% | . | . | 10µM*
O=C(c1nnsc1S(=O)(=O)c1ccc(Cl)cc1)N1CCOCC1 | . | . | 9.2% | . | . | 2.82µM*
COc1ccc(Cn2nnnc2C(c2cccs2)N2CCN(c3ccccc3)CC2)cc1 (centres undefined) | 0.2 | 28.8 | 9.9%[38.3 µM] | -17.1% | -2.8% | -6.2%
CC(C)Oc1cccc(-c2nnc(SCC(=O)Nc3ccc4c(c3)OCCO4)n2N)c1 | 3.8 | -7.7 | -6.9%[38.3 µM] | -11.8% | 3.0% | 12.6µM*
CC1(C)CC(=O)C2=C(C1)OC1=C(C2)C(=O)CC(C)(C)C1 | . | 22.1 | -3.7% | -17.7% | 2.4% | 17.8µM*
COc1ccccc1-n1cnc2cc(C(=O)NCc3ccco3)ccc21 | 10.7 | 2.8 | 12.0%[38.3 µM] | 12.6µM* | -8.1% | ?
COc1ccc(S(=O)(=O)NNC(=O)c2sccc2-n2cccc2)cc1 | . | . | 0.4% | . | . | 2.82µM*
CNc1nc(-c2ccc3c(c2)CCN3C(=O)c2ccccc2F)c(C)s1 | . | . | 8.2% | . | . | 11.2µM*
O=C(N/N=C/c1ccc2c(c1)OCO2)c1cc(-c2ccncc2)nc2ccccc12 | . | -21.1 | 5.4% | 28.2µM* | -1.0% | 1.8%
Cc1ccccc1NC(=O)CN1C(=O)C2C3CC(C(Br)C3Br)C2C1=O (centres undefined) | . | -16.7 | -10.3% | 14.1µM* | -1.6% | 10µM*
C/C(=N\Nc1ccc([N+](=O)[O-])cc1)c1ccc(-n2nncc2C)cc1 | . | -17.4 | 17.6% | 8.91µM* | -3.8% | -12.9%
COCCn1c(C)cc(/C=C2/NC(=O)N(c3ccc(Cl)cc3)C2=O)c1C | . | -113.8* | -4.7% | -20.7% | -0.9% | -7.0%
O=C1Oc2ccccc2C(=O)/C1=C/N1CCN(c2ccccc2F)CC1 | . | . | 10.4% | . | . | 17.8µM*
C[C@H]1CCCC2(CC[N+](C)(CCC[N+](C)(C)C)CC2)C1 (some centres undefined) | . | . | 11.6% | -6.1% | 1.3%[11.4 µM] | 3.8%[13.5 µM]
CCCOc1cccc(C(=O)NC(=S)Nc2cccc(C(F)(F)F)c2)c1 | 1.4 | ? | 14.8%[38.3 µM] | -18.4% | ? | 17.8µM*
Cc1ccc(/C=C/C(=O)N2CCN(S(=O)(=O)c3ccc(C)c(C)c3)CC2)o1 | . | ? | 5.4% | 22.4µM* | -15.9% | 3.55µM*
CC1CC2=C(NC(=S)NC2c2ccccc2F)/C(=C/c2ccccc2F)C1 (centres undefined) | . | . | 10.0% | . | . | 0.562µM*
Oc1ccc2cc(SSc3ccc4cc(O)ccc4c3)ccc2c1 | . | . | 3.0% | -24.9% | -4.4% | -44.1%
